For 21 compounds, growth inhibition, inhibition and outcome results are on record in PubChem BioAssay.

In general, inhibition refers to the change of the read-out against control, counted positive when it falls.

Unmarked numbers belong to inactive results. For part of these data: Potency and affinity values are given separately. Calls of active or inactive are those of the source. Unless noted, how the calls were made is not given here.

Test [1] in a line: antimalarial activity against Dd2 strain (AID 2302;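 active means growth inhibition above 50% at the single 2 µM test dose, taken to imply half-maximal potency below 2 µM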;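 further: 0% = DMSO untreated growth and 100% = chloroquine plus artemisinin killed control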). The settings on record: P. falciparum Dd2 in RBCs, LDH growth readout, 72 h; at 2 µM; stronger effect = higher value.
Test [2] is described as follows: human hepatoma cell viability loss – ATP luminescence, cytotoxicity control for P. falciparum antimalarial project, primary screen (AID 2303;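 active means inhibition above 50%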;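 further: 0% = DMSO wells and 100% = digitonin-killed cells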). The settings on record: HepG2 viability, 24-48 h, at 10 µM, stronger effect = higher value.
Test [3] has as its target L-lactate dehydrogenase (Plasmodium falciparum (isolate CDC / Honduras)) (UniProt Q27743). The experiment in a line: PfLDH activity inhibition – cell lysate, 3D7 strain, counter-screen for P. falciparum growth inhibition project (AID 2304).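 Further: 0% = vehicle and 100% = reference inhibitor.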 Particulars: P. falciparum 3D7 crude extract, LDH APAD/NBT absorbance; at 2 µM; stronger effect = higher value. A general note: Counterscreens check selectivity or assay interference.

A short description of test [4]: inhibition of 3D7 malaria parasite growth – strain 3D7 (AID 2306).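 Further: 0% = DMSO wells and 100% = chloroquine plus artemisinin control wells.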 The settings on record: P. falciparum 3D7 erythrocytic growth, LDH absorbance, 72 h; at 2 µM; stronger effect = higher value.
Test [5] concerns the target Calcium-dependent protein kinase 1 (Plasmodium falciparum (isolate 3D7)) (UniProt P62344). The test can be described thus: PfCDPK1 kinase inhibitors, biochemical, TCAMS library (AID 1159585; cut-off not given, nearly all actives have IC50 up to about 0.98 µM;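 further: inhibitors leave more ATP so luminescence rises with inhibition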). The settings on record: recombinant PfCDPK1, Kinase-Glo ATP depletion luminescence. A general note: Kinase-Glo measures the ATP left after a reaction by luminescence.
Test [6] deals with Plasmodium falciparum protein kinase 6 (PK6, PF3D7_1337100) (UniProt Q8IDW1). The test can be described thus: PfPK6 kinase inhibitors, biochemical, TCAMS library (AID 1159586). Particulars: recombinant PfPK6, Kinase-Glo ATP depletion luminescence.
The target of test [7] is Protein kinase 7 (PK7), Plasmodium falciparum 3D7 (PF3D7_0213400) (UniProt Q7YTF7). The experiment in a line: inhibition of Plasmodium PK7 catalytic activity – biochemical, TCAMS antimalarial set, Kinase-Glo luminescence (AID 1159587). The settings on record: recombinant PfPK7, Kinase-Glo ATP depletion luminescence.
Test [8] concerns the target Calcium-dependent protein kinase 4 (Plasmodium falciparum (isolate 3D7)) (UniProt Q8IBS5). The experiment in a line: PfCDPK4 kinase inhibitors, biochemical, TCAMS library (AID 1159588; cut-off not given, nearly all actives have IC50 up to about 0.91 µM). The settings on record: recombinant PfCDPK4, Kinase-Glo ATP depletion luminescence.

Chain of Plasmodium falciparum protein kinase 6 (PK6, PF3D7_1337100) (Q8IDW1 1-305): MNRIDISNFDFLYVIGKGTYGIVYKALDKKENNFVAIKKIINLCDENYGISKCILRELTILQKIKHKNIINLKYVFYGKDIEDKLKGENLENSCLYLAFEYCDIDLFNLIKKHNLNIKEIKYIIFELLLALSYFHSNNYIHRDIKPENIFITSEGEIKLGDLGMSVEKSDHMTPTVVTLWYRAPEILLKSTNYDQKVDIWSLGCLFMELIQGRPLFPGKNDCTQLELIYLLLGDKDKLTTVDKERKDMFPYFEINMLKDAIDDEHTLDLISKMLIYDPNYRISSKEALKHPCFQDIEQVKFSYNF
Chain of Calcium-dependent protein kinase 1 (Plasmodium falciparum (isolate 3D7)) (P62344 whole entry, looked up): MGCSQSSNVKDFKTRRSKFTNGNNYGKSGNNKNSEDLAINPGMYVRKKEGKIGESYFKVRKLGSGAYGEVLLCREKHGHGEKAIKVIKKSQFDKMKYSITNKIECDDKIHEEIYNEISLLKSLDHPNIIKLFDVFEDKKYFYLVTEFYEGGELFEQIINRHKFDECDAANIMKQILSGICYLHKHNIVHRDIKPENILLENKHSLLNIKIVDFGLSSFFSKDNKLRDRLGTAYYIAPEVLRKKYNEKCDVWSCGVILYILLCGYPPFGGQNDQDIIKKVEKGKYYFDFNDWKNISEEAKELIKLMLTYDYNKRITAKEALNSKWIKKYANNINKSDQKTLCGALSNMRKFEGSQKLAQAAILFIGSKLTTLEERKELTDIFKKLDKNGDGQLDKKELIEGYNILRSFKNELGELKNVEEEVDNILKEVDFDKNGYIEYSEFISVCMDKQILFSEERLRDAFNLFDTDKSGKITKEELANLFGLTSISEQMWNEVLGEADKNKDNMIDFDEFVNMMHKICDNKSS
Chain of Calcium-dependent protein kinase 4 (Plasmodium falciparum (isolate 3D7)) (Q8IBS5 whole entry, looked up): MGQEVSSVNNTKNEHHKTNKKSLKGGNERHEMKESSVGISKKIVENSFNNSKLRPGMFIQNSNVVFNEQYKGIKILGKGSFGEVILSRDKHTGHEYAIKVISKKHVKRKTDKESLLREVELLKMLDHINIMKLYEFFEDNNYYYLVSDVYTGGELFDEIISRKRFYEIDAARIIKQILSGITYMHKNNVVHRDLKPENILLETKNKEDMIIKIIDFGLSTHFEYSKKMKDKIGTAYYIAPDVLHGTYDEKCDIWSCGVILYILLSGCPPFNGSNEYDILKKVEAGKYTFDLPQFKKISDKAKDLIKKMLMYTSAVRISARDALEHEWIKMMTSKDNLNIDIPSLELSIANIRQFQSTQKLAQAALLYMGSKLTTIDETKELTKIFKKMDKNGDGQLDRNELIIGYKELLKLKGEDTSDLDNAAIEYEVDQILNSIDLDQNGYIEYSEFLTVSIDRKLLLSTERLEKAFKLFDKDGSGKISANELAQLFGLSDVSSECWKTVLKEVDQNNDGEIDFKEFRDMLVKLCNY
Chain of Protein kinase 7 (PK7), Plasmodium falciparum 3D7 (PF3D7_0213400) (Q7YTF7 1-343): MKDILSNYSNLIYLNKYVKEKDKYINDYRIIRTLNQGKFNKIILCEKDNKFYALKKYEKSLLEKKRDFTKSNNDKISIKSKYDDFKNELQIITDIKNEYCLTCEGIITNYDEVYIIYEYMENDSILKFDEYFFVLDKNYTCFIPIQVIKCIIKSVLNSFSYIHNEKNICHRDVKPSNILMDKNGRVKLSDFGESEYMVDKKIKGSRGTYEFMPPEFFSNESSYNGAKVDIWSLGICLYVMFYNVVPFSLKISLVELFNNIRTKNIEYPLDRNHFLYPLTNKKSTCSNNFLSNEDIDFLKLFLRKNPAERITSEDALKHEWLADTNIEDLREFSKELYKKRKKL
Chain of L-lactate dehydrogenase (Plasmodium falciparum (isolate CDC / Honduras)) (Q27743 whole entry, looked up): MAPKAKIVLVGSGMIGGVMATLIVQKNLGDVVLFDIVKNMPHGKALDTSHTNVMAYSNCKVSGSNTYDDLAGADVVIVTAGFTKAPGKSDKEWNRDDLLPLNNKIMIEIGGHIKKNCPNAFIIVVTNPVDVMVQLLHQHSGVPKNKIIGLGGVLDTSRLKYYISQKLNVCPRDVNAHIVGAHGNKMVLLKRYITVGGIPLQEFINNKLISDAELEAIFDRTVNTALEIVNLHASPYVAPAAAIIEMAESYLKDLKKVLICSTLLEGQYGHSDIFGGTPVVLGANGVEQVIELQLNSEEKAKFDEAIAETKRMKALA

As to `COc1ccc(Nc2nc(NCc3cccnc3)cc(-c3ccc(OC)cc3)n2)cc1`, the figures for the growth inhibition in test [1] and in test [4] were 16% and 89% (active), respectively. The figures for the inhibition in test [2] and in test [3] were -2% and 3%, respectively. Further, the outcome in test [5], in test [6], in test [7] and in test [8] was inactive.
`O=C1CC(C(=O)O)CC(=O)N1`: the growth inhibition in test [1] was 88% (active); in test [4], 94% (active). In addition, the inhibition in test [2] was -3%; in test [3], 6%. Further, the result in test [5], in test [6], in test [7] and in test [8] was inactive.
For `COc1cc2ncnc(Nc3ccc(OCc4ccccc4Br)c(Cl)c3)c2cc1OC`, the growth inhibition is 6% in test [1] and 96% (active) in test [4]. Also, the inhibition was 25% in test [2] and -4% in test [3]. The outcome in test [5], in test [6], in test [7] and in test [8] was inactive.
Consider `O=C(NCCCCCN1CCC(c2c[nH]c3ccccc23)CC1)Nc1ccc(Br)cc1`, for which the growth inhibition is -4% in test [1] and 91% (active) in test [4]. The inhibition is 24% in test [2] and 1% in test [3]. The outcome in test [5], in test [6], in test [7] and in test [8] was inactive.
`COc1cccc(OC(C)(C)c2nc(N[C@@H](C)c3ccccc3)c3cn[nH]c3n2)c1`: the growth inhibition was 69% (active) in test [1] and 89% (active) in test [4]. Moreover, the inhibition in test [2] is 44%; in test [3], -4%. Besides, the outcome in test [5], in test [6], in test [7] and in test [8] was inactive.
Take `Cc1cc(C2CCN(CCCCNC(=O)c3ccc(NC(=O)c4ccc(Cl)cc4)cc3)CC2)c(C)cc1OCCN(C)C`: the growth inhibition was 77% (active) in test [1] and 100% (active) in test [4]. The inhibition is 18% in test [2] and -1% in test [3]. In addition, the result in test [5], in test [6], in test [7] and in test [8] was inactive.
As for `CC(=O)c1c(Cc2ccccc2Cl)c[nH]c1C`, the results for the growth inhibition in test [1] and in test [4] were 53% (active) and 95% (active), respectively. In addition, the inhibition in test [2] is -2%; in test [3], 0%. For the same compound, the outcome in test [5], in test [6], in test [7] and in test [8] was inactive.
For the compound `Cc1cc2nc(-c3ccc(C(=O)NCc4ccc(C(C)(C)C)cc4)cc3)[nH]c2cc1C`, the figures for the growth inhibition in test [1] and in test [4] were 59% (active) and 101% (active), respectively. The inhibition in test [2] is 3%; in test [3], -3%. The result in test [5], in test [6], in test [7] and in test [8] was inactive.
In the case of `COc1ccc2c(c1)c(C1CCN(CCCCNC(=O)c3ccc(-c4ccc(C(F)(F)F)cc4)cc3)CC1)cn2C(C)C`, the growth inhibition in test [1] was 21%; in test [4], 99% (active). For the same compound, the values for the inhibition in test [2] and in test [3] were 26% and 0%, respectively. The result in test [5], in test [6], in test [7] and in test [8] was inactive.
Regarding `CC(C)CNC(=O)c1cncc(-c2ccc(CN3CCC(N4CCCC4)CC3)cc2)c1`, the results for the growth inhibition in test [1] and in test [4] were 42% and 100% (active), respectively. In addition, the inhibition in test [2] was 25%; in test [3] it was 2%. Further, the outcome in test [5], in test [6], in test [7] and in test [8] was inactive.
As for `CN1CCN(Cc2cccc(-c3ccc4c(Nc5ccc(Oc6cccnc6)cc5)ccnc4c3)c2)CC1`, the growth inhibition in test [1] and in test [4] was 100% (active) throughout. Further, the inhibition in test [2] is 15%; in test [3], 0%. The result in test [5], in test [6], in test [7] and in test [8] was inactive.
Turning to `NC(=O)c1cccc(Nc2nccc(Nc3ccc(Oc4cccc5ccccc45)cc3)n2)c1`, the growth inhibition was 22% in test [1] and 94% (active) in test [4]. The inhibition in test [2] was -10%; in test [3] it was 3%. Moreover, the result in test [5], in test [6], in test [7] and in test [8] was inactive.
With `CO/C(=C\C=C\c1cc2cc(Cl)c(Cl)cc2[nH]1)C(=O)NCCCN1CCN(c2cccc(O)c2)CC1`, the growth inhibition is 100% (active) in test [1] and 91% (active) in test [4]. The inhibition in test [2] was 46%; in test [3], -2%. The outcome in test [5], in test [6], in test [7] and in test [8] was inactive.
As to `O=C(NC1CCCCC1)C1CCCN(C(=O)c2ccc(O)c(-c3ccc(Cl)c(Cl)c3)c2)C1` (stereo not drawn), the figures for the growth inhibition in test [1] and in test [4] were 42% and 89% (active), respectively. Besides, the inhibition in test [2] was 22%; in test [3] it was 0%. For the same compound, the result in test [5], in test [6], in test [7] and in test [8] was inactive.
With `O=C(c1ccc([N+](=O)[O-])o1)N1CCN(c2nc3c(Cl)cccc3s2)CC1`, the growth inhibition in test [1] was 87% (active); in test [4] it was 91% (active). For the same compound, the figures for the inhibition in test [2] and in test [3] were -12% and 6%, respectively. In addition, the outcome in test [5], in test [6], in test [7] and in test [8] was inactive.
As for `O=C(Cn1c(CCc2cccc(F)c2F)cc(=O)c2ccccc21)N(CCN1CCCC1)Cc1ccc(-c2ccc(C(F)(F)F)cc2)cc1`, the growth inhibition in test [1] is 57% (active); in test [4] it was 99% (active). In addition, the inhibition in test [2] was 89% (active); in test [3], -2%. In addition, the result in test [5], in test [6], in test [7] and in test [8] was inactive.
For the compound `O=C(NCc1cccnc1)C(c1cc2ccccc2o1)N1CCN(C(c2ccccc2)c2ccccc2)CC1` (stereo not drawn), the growth inhibition is 81% (active) in test [1] and 95% (active) in test [4]. Also, the inhibition in test [2] was 12%; in test [3], 6%. Besides, the result in test [5], in test [6], in test [7] and in test [8] was inactive.
For the compound `COc1ccc(CNC2CCN(C)CC2)cc1-c1ccc(S(=O)(=O)NCCc2ccccn2)c(F)c1`, the growth inhibition was 55% (active) in test [1] and 101% (active) in test [4]. In addition, the figures for the inhibition in test [2] and in test [3] were 3% and 1%, respectively. The outcome in test [5], in test [6], in test [7] and in test [8] was inactive.
Turning to `Cc1ccc(Nc2nc(C)cc(N3CCN(c4ccccc4)CC3)n2)cc1`, the growth inhibition is 72% (active) in test [1] and 93% (active) in test [4]. The inhibition in test [2] is 4%; in test [3], 3%. Also, the result in test [5], in test [6], in test [7] and in test [8] was inactive.
Regarding `CNc1ccc(CNCc2cccc(-c3ccc(-c4nc5ccc(C(F)(F)F)cc5[nH]4)cc3)c2)cc1`, the growth inhibition in test [1] was 100% (active); in test [4] it was 101% (active). Moreover, the inhibition in test [2] is 21%; in test [3], 0%. Also, the outcome in test [5], in test [6], in test [7] and in test [8] was inactive.
`Nc1nccc2ccc(-c3ccc4ncccc4c3)cc12`: the growth inhibition in test [1] and in test [4] was 100% (active) in each case. In addition, the values for the inhibition in test [2] and in test [3] were 97% (active) and -7%, respectively. In addition, the outcome in test [5], in test [6], in test [7] and in test [8] was inactive.
